Here are results for 20 molecules from ChEMBL document CHEMBL2218924, “A broad activity screen in support of a chemogenomic map for kinase signalling research and drug discovery” (Biochem J, 2013).

As a reminder, the residual activity is the signal under treatment as a percentage of the control signal.

Each structure is given as a SMILES string.

In experiment [1] the target is Protein kinase C alpha type (Homo sapiens) (UniProt P17252). The conditions noted are these: at 1 µM.
Experiment [2] has the same target. The conditions noted are these: at 10 µM.
The target of experiment [3] is Protein kinase C beta type (Homo sapiens) (UniProt P05771). The conditions noted are these: at 1 µM.
Sequence of Protein kinase C beta type (Homo sapiens) (P05771 2-671 limits assumed): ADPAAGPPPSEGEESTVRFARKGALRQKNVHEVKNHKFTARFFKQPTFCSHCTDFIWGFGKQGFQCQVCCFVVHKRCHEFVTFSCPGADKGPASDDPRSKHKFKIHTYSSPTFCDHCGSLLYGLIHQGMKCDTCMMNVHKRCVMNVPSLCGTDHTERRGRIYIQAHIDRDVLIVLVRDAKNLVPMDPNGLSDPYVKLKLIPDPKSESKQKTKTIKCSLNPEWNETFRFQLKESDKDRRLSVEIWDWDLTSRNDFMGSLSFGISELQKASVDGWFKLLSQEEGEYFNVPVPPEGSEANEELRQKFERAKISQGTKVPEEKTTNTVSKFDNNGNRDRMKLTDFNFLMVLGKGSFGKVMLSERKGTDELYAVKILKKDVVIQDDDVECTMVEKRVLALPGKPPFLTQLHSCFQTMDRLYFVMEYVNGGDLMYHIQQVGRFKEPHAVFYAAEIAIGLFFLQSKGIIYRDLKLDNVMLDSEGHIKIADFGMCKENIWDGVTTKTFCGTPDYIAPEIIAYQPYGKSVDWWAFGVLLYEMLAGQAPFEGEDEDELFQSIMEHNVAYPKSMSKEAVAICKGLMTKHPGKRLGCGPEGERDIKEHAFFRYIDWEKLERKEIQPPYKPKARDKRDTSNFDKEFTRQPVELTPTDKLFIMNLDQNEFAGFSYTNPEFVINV
Experiment [4] shares this target. The conditions noted are these: at 10 µM.
The target is the same in experiment [5]. The conditions noted are these: at 1 µM. This is another data set of the same source.
Experiment [6] shares this target. The conditions noted are these: at 10 µM. This is another data set of the same source.
Experiment [7] deals with Protein kinase C gamma type (Homo sapiens) (UniProt P05129). The conditions noted are these: at 1 µM.
In experiment [8] the target is Protein kinase C delta type (Homo sapiens) (UniProt Q05655). The conditions noted are these: at 1 µM.
Sequence of Protein kinase C delta type (Homo sapiens) (Q05655 whole entry, looked up): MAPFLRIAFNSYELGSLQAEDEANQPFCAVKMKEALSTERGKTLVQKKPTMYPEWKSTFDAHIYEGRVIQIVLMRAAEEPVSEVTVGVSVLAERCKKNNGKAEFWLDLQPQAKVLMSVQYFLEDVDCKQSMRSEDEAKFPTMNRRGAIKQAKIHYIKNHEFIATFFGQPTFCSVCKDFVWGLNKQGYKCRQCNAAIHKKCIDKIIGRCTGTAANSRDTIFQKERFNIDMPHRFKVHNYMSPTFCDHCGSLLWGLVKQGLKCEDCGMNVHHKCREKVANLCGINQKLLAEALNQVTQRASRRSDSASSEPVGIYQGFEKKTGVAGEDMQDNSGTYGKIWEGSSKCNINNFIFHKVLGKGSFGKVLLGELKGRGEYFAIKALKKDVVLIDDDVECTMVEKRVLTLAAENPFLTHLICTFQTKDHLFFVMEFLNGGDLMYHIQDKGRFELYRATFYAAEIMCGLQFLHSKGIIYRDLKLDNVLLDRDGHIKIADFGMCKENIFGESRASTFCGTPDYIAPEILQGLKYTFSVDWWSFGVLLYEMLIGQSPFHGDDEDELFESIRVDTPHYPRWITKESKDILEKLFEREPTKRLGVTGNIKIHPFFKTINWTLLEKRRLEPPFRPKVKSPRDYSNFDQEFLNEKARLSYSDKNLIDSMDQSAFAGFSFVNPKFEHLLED
The target is the same in experiment [9]. The conditions noted are these: at 10 µM.
In experiment [10] the target is T1, Protein kinase C epsilon type (Homo sapiens) (UniProt Q02156).
T1 sequence (whole entry): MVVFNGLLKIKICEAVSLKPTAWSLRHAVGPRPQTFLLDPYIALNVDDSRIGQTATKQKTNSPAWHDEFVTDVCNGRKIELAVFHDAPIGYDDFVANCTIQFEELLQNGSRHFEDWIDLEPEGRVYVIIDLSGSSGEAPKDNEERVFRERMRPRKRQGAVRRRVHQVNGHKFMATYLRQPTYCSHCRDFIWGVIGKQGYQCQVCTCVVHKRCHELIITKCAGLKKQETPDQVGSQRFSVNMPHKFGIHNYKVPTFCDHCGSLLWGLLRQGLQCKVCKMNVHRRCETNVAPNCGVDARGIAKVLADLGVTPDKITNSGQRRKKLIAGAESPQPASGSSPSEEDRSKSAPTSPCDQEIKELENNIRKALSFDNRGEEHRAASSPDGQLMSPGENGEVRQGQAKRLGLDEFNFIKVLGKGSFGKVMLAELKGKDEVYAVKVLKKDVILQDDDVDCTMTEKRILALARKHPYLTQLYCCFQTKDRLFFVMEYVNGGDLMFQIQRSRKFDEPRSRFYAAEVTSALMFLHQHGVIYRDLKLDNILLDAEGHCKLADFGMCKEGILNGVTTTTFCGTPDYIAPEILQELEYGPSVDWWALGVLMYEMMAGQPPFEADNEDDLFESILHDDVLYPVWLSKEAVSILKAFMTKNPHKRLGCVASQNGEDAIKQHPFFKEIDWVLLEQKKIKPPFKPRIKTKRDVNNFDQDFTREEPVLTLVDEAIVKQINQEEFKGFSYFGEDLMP
The conditions noted are these: at 1 µM.

The target of experiment [11] is T1, Protein kinase C epsilon type (Homo sapiens). The conditions noted are these: at 10 µM.
Experiment [12] deals with Protein kinase C gamma type (Homo sapiens) (UniProt P05129). The conditions noted are these: at 10 µM.

For the molecule `O=C1c2ccccc2-[n+]2ccc3c([nH]c4ccccc43)c21`, the residual activity in experiment [1] turned out to be 106%; in [2] it was 98%; in [3], 102%; in experiment [4], 97%; in [5], 93%; in [6], 88%. Moreover, the residual activity in experiment [7] worked out at 97%; in [8], 101%; in experiment [9], 104%; in experiment [10] it was 93%; in experiment [11] it was 94%.
Turning to `CCN(CC)C(=O)c1ccc(Nc2nc(OCC3CCCCC3)c3nc[nH]c3n2)cc1`, the residual activity in [1] is 95%; in experiment [2] it was 58%; in experiment [7], 46%; in experiment [12] it was 13%; in experiment [8], 78%; in experiment [9] it was 26%. Further, the residual activity in experiment [10] turned out to be 80%; in [11], 69%.
Turning to `Cc1cncc2cccc(S(=O)(=O)N3CCCN(C(=O)CN)C[C@H]3C)c12`, the residual activity in [1] came out at 99%; in [2], 85%; in experiment [3], 82%; in experiment [4], 31%; in experiment [5], 95%; in experiment [6], 51%. In addition, the residual activity in [8] was found to be 7%; in [9], 3%; in [10], 58%; in experiment [11], 23%.
For the molecule `O=C1Nc2ccccc2/C1=C1/Nc2ccccc2/C1=N\OCCC(O)CO` (centres undefined), the residual activity in experiment [1] stood at 96%; in experiment [2], 65%; in experiment [3], 108%; in experiment [5] it was 97%; in [6], 99%; in [7], 81%. The residual activity in experiment [12] was 74%; in experiment [10] it was 95%; in experiment [11], 82%.
Take `COc1cc2ncnc(Nc3ccc(NC(=O)c4ccccc4)cc3)c2cc1OC`: the residual activity came to 107% in experiment [2]; 100% in experiment [5]; 94% in [6]; 107% in experiment [8]; 102% in [9]; 93% in experiment [10].
Regarding `CC(C)n1cnc2c(NCc3ccccc3)nc(NCCCO)nc21`, the residual activity in experiment [1] came to 99%; in experiment [2], 102%; in [3], 106%; in [4] it was 105%; in experiment [5] it was 105%; in experiment [6], 104%. In addition, the residual activity in experiment [7] worked out at 92%; in experiment [12] it was 104%; in experiment [8] it was 94%; in [9], 98%; in [10], 91%; in [11], 103%.
In the case of `Nc1cccc(-c2cc3c(Oc4cccc(O)c4)ncnc3[nH]2)c1`, the residual activity is 97% in [2]; 104% in [5]; 95% in [6]; 98% in experiment [7]; 101% in experiment [12]; 100% in experiment [8]. The residual activity was determined as 95% in [9], 120% in experiment [10] and 98% in [11].
For `Cc1cccc(-c2[nH]c(C(C)(C)C)nc2-c2ccc3c(c2)OCO3)n1`, the residual activity turned out to be 98% in experiment [8], 101% in [9], 80% in experiment [10] and 91% in experiment [11].
Turning to `COc1ccc(CNc2nc(N(CCO)CCO)nc3c2ncn3C(C)C)cc1`, the residual activity stood at 34% in experiment [1]; 13% in experiment [2]; 87% in experiment [3]; 86% in experiment [4]; 87% in experiment [5]; 79% in [6]. In addition, the residual activity in [7] was determined as 97%; in experiment [12], 86%; in experiment [8] it was 60%; in [9], 27%; in [10] it was 115%; in [11] it was 105%.
As to `O=C1Nc2ccc(Br)cc2/C1=C\c1cc2c([nH]1)CCCC2`, the residual activity stood at 104% in experiment [1]; 105% in experiment [2]; 109% in experiment [7]; 111% in experiment [12]; 100% in [8]; 107% in [9].
Turning to `Cc1cc2ncc(-c3ccccc3)nc2cc1C`, the residual activity was determined as 106% in experiment [1]; 109% in [2]; 125% in experiment [3]; 131% in experiment [4]; 100% in [5]; 107% in experiment [6]. The residual activity in [7] was determined as 106%; in [12] it was 105%; in experiment [8], 103%; in [9], 85%; in experiment [11] it was 100%.
On to `CCN(CC)CCCCN1c2ccccc2Oc2ccc(Cl)cc21`, for which the residual activity was 112% in experiment [1]; 107% in experiment [2]; 105% in experiment [3]; 98% in [4]; 103% in experiment [5]; 95% in [6]. The residual activity in experiment [7] was determined as 117%; in experiment [12], 108%; in experiment [8] it was 107%; in experiment [9], 111%; in [10], 84%; in experiment [11], 99%.
As for `COc1cc2ncnc(N3CCN(C(=O)Nc4ccc(Oc5ccccc5)cc4)CC3)c2cc1OC`, the residual activity in [1] is 99%; in [2], 103%; in experiment [3] it was 106%; in experiment [4] it was 97%; in experiment [5], 101%; in experiment [6] it was 102%. For the same molecule, the residual activity in experiment [7] turned out to be 103%; in experiment [12], 107%; in experiment [8], 101%; in [9], 110%; in [10], 96%; in [11], 90%.
Turning to `O=C1NC(=O)c2cc(Nc3ccc(F)cc3)c(Nc3ccc(F)cc3)cc21`, the residual activity is 104% in [1]; 101% in experiment [2]; 107% in experiment [3]; 86% in experiment [4]; 93% in experiment [5]; 103% in experiment [6]. The residual activity stood at 111% in [7]; 98% in experiment [12]; 97% in [8]; 105% in [9]; 67% in [10]; 73% in experiment [11].
As for `Cc1cc(Nc2nc(-c3ccccc3)nc3ccccc23)n[nH]1`, the residual activity amounted to 63% in experiment [2], 109% in experiment [3], 106% in [5] and 51% in experiment [12].
On to `CO[C@H]1[C@@H](OC)C[C@H](C)[C@@H](OC)C2=CC(=O)C=C(NC(=O)/C(C)=C/C=C/[C@H](OC)[C@@H](OC(N)=O)/C(C)=C/[C@@H]1C)C2=O`, for which the residual activity in experiment [1] is 110%; in experiment [2], 107%; in [3], 106%; in [4], 121%; in [5], 92%; in experiment [6] it was 97%. Besides, the residual activity came out at 111% in experiment [7]; 99% in experiment [12]; 107% in experiment [8]; 107% in experiment [9]; 100% in [10]; 102% in [11].
`O=C(O)c1ccc2c3c1cccc3c(=O)n1c3ccccc3nc21`: the residual activity in [1] is 99%; in experiment [2], 98%; in [3], 125%; in experiment [4], 113%; in experiment [5], 115%; in [6], 100%. For the same molecule, the residual activity in experiment [7] is 94%; in experiment [12], 74%; in experiment [8] it was 100%; in experiment [9] it was 107%; in [10], 112%; in experiment [11] it was 109%.
`O=C(Nc1cccc(Nc2nccc(Nc3cccc(C(F)(F)F)c3)n2)c1)C1CC1`: the residual activity in experiment [1] was found to be 95%; in [2], 66%; in [3], 110%; in experiment [4], 107%; in [5], 99%; in [6] it was 102%. The residual activity amounted to 98% in [7]; 90% in [12]; 100% in experiment [8]; 106% in experiment [9]; 95% in [10]; 80% in experiment [11].
Regarding `Cc1ccc(S(=O)(=O)/C=C/C#N)cc1`, the residual activity worked out at 88% in experiment [1]; 93% in [2]; 98% in [3]; 102% in [4]; 104% in experiment [5]; 99% in [7]. The residual activity amounted to 87% in [12]; 101% in [8]; 105% in [9]; 101% in [10]; 92% in [11].
For `CN(C)CCCn1cc(C2=C(c3c[nH]c4ccccc34)C(=O)NC2=O)c2ccccc21`, the residual activity is 9% in experiment [5], 2% in experiment [6], 2% in [8] and -1% in experiment [9].
